The record followed here is PubChem BioAssay (NCATS).

Assay [1] is described as follows: Cell Viability - LYMP2-020 (AID 986).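 Further: series mostly up to about 92 µM; plate controls were DMSO only for no effect and tetraoctylammonium bromide at 92 µM for full effect; nearly all actives have a fitted effect of over 55% in size.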 The method in brief: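 Human lymphoblastoid LYMP2-020 cells (2500/well) preincubated 5 h at 37 C, then treated 24 h at 37 C. Viability measured as intracellular ATP by CellTiter-Glo luminescence after 30 min at room temperature; AC50 from Hill fits.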
The nature of assay [2]: Cell Viability - LYMP2-022 (AID 987).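 Further: 0% = DMSO alone and full effect = tetraoctylammonium bromide at 92 µM; nearly all actives have a fitted effect of over 55% in size.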 The method in brief: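 LYMP2-022 lymphoblastoid cells (2500/well, complete medium) were treated with compounds for 24 hours at 37 C; intracellular ATP was then read by CellTiter-Glo luminescence after 30 min at room temperature. AC50 values were derived from Hill-equation fits.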
Assay [3] can be described thus: Cell Viability - LYMP2-026 (AID 989). Further: on the % scale 0 is the no-effect control and ±100 the full control effect; nearly all actives have a fitted effect of over 50% in size. The method in brief:
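Human lymphoblastoid LYMP2-026 cells, 2500/well, exposed to compound 24 h at 37 C in complete medium. Viability as intracellular ATP by CellTiter-Glo luminescence; AC50 from Hill fits of qHTS concentration-response.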

Assay [4] is described as follows: Cell Viability - LYMP1-002 - Assay at 24 hr (AID 993). Further: on the % scale 0 is the no-effect control and ±100 the full control effect. In short, it runs like this:
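Human lymphoblastoid LYMP1-002 cells (2500/well) treated 24 h at 37 °C; viability as intracellular ATP by CellTiter-Glo luminescence. Tetraoctylammonium bromide as positive control; AC50 from Hill-equation fits of qHTS concentration-response.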

The nature of assay [5]: Cell Viability - LYMP1-002 - Assay at 40 hr (AID 994).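 Further: 0% = DMSO only and full inhibition = 92 µM tetraoctylammonium bromide; nearly all actives have a fitted effect of over 60% in size.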 In short, it runs like this:
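LYMP1-002 human lymphoblastoid cells (2500/well, complete medium) were treated with compounds for 40 hr at 37 C. Intracellular ATP was measured by CellTiter-Glo luminescence, and AC50 values came from Hill-equation fits of concentration-response data; tetraoctylammonium bromide was the positive control.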

Assay [6] is described as follows: qHTS Assay for Identification of Small Molecule Inducers of Hypoxia Response (AID 2120; active means well fitted curve in the direction sought with a large enough effect in the signal ratio, with a control signal flat, not every such curve was filed as active; the % refers to the signal ratio; further: 0% is about no effect). The method in brief:
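HRE-bla ME-180 cells in Opti-MEM with 0.5% dialyzed FBS, pre-plated 4-5 h, then compound titration for 17 h at 37 degrees Celsius. CCF4 loaded 2.5 h at room temperature; 460/530 nm ratio gave %Activity and AC50 for induction.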

Assay [7] deals with Estrogen receptor (Homo sapiens) (UniProt P03372). Put plainly: qHTS assay for small molecule antagonists of estrogen receptor alpha signaling (AID 588513; active means well fitted curve in the direction sought with a large enough effect in the signal ratio, with a control signal flat, not every such curve was filed as active; the % refers to the signal ratio; further: on the % scale 0 is the no-effect control and ±100 the full control effect). The method in brief: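 Beta-lactamase reporter, antagonist mode, HEK 293 GripTite cells; 0.5nM E2 stimulus, 18 h, 37 C; CCF4 dye 2 h RT; fluorescence. IC50 and efficacy from Hill fits, normalized to E2 and DMSO.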
Sequence of Estrogen receptor (Homo sapiens) (P03372 whole entry, looked up): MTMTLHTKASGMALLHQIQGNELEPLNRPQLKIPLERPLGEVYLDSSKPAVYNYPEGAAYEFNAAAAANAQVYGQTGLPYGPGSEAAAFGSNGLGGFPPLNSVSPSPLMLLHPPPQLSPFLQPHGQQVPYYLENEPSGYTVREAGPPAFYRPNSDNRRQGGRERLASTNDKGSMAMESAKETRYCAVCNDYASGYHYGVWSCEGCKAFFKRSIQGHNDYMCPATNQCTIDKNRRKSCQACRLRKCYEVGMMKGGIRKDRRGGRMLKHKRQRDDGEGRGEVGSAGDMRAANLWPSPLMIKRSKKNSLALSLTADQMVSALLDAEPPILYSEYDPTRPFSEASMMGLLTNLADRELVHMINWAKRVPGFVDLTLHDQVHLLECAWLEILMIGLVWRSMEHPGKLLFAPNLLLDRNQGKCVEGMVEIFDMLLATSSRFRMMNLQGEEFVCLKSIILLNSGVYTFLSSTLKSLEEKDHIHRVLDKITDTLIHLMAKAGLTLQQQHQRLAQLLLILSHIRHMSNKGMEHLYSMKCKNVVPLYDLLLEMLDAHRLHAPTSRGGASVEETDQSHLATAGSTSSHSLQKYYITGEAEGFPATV
In general terms: Quantitative high-throughput screening tests each substance at several concentrations.

For assay [8], the target named is Glucocorticoid receptor (Homo sapiens) (UniProt P04150). As to the kind of experiment: qHTS assay for small molecule agonists of glucocorticoid receptor signaling (AID 588532; active means well fitted curve in the direction sought with a large enough effect in the signal ratio, with a control signal flat; the % refers to the signal ratio;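 further: 100% = dexamethasone at 0.1 µM and 0% = DMSO only wells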). The note with it: HeLa MMTV-bla, beta-lactamase ratio, agonist, 18 h; stronger effect = higher value; percent of dexamethasone control, DMSO zero. In short, it runs like this:
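Cells were plated and rested 3-5 h at 37 C, compounds were added in titration and incubated 18 h, then CCF4 substrate was loaded for 2 h at RT before reading blue/green fluorescence. EC50 came from Hill-equation fitting.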

Assay [9] is described as follows: qHTS assay for small molecule antagonists of peroxisome proliferator-activated receptor delta signaling (AID 588535; active means well fitted inhibition curve with a large enough effect in the signal ratio, with a control signal flat, not every such curve was filed as active; the % refers to the signal ratio;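 on max response: cells co-treated with a PPAR-delta agonist as stimulator during compound exposure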). The note with it: HEK293T PPARd-UAS-bla, beta-lactamase FRET ratio, 18 h; 460 nm channel. The method in brief: (§1)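 Antagonist-mode beta-lactamase reporter (GeneBLAzer PPAR-delta-UAS-bla) in HEK293T cells, 2% charcoal/dextran FBS, 4000 cells/well. Compound titrations, 18 h at 37 C; CCF4 ratio read, IC50 and efficacy from Hill fits.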

In assay [10] the target is Peroxisome proliferator-activated receptor delta (Homo sapiens) (UniProt Q03181). The assay is described as above. The method in brief:
as §1

Assay [11] concerns the target Peroxisome proliferator-activated receptor gamma (Homo sapiens) (UniProt P37231). As to the kind of experiment: qHTS assay for small molecule agonists of peroxisome proliferator-activated receptor gamma signaling (AID 588536; active means well fitted curve in the direction sought with a large enough effect in the signal ratio, with a control signal flat, not every such curve was filed as active; the % refers to the signal ratio;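 further: 0% = DMSO basal wells and 100% = rosiglitazone at 2 µM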). The method in brief:
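GeneBLAzer PPAR-gamma-UAS-bla HEK293 cells in 1% charcoal/dextran-treated FBS medium were treated 16 h at 37 C with compounds. Beta-lactamase activity was read by CCF4 ratio (460/530 nm). Response was normalized to 2 uM rosiglitazone (100%) and DMSO, then Hill-fitted for EC50 and efficacy.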

Assay [12] is described as follows: Cell Viability - LYMP2-024 (AID 988).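 Further: plate controls were DMSO only for no effect and 92 µM tetraoctylammonium bromide for full effect; nearly all actives have a fitted effect of over 60% in size.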 In short, it runs like this: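 Human lymphoblastoid LYMP2-024 cells (2500/well) rested 5 hr, then treated with compound for 24 hr at 37 C in complete medium. Viability was measured as intracellular ATP by CellTiter-Glo luminescence. AC50 values came from Hill-equation fits.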
For assay [13], the target named is Bile acid receptor (Homo sapiens) (UniProt Q96RI1). As to the kind of experiment: qHTS assay for small molecule antagonists of farnesoid X receptor signaling (AID 588526; calls by dose curve; further: on the % scale 0 is the no-effect control and ±100 the full control effect). The method in brief:
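Antagonist mode: titrated compounds tested against chenodeoxycholic acid stimulation (normalized to 50 uM CDCA and DMSO) in GeneBLAzer HEK293T cells for 16 h. Beta-lactamase read by CCF4 fluorescence; IC50 from Hill fits.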

In assay [14] the target is Glucocorticoid receptor (Homo sapiens) (UniProt P04150). Put plainly: qHTS assay for small molecule antagonists of glucocorticoid receptor signaling (AID 588533; active means well fitted inhibition curve with a large enough effect in the signal ratio, with a control signal flat, not every such curve was filed as active; the % refers to the signal ratio; further: on the % scale 0 is the no-effect control and ±100 the full control effect). The method in brief:
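Antagonist-mode qHTS: compound titrations added to GRE-bla HeLa cells, then dexamethasone 2 nM final; 18 h, 37 C. CCF4 FRET fluorescence normalized to dexamethasone and DMSO; IC50 from Hill fit.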

Assay [15] has as its target Vitamin D3 receptor (Homo sapiens) (UniProt P11473). As to the kind of experiment: qHTS assay for small molecule antagonists of vitamin D receptor signaling (AID 588541; calls by dose curve). In short, it runs like this: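 VDR-UAS-bla HEK293T cells in 2% charcoal-stripped FBS were stimulated with 1-alpha,25-dihydroxyvitamin D3 (3 nM final) plus compound for 16 h at 37 C. The beta-lactamase CCF4 readout was normalized to 50 nM agonist and DMSO, and Hill fits gave IC50.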

Assay [16] shares this target. Put plainly: qHTS assay for small molecule agonists of vitamin D receptor signaling (AID 588543; calls by dose curve;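 further: 0% = DMSO basal and 100% = reference agonist control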). In short, it runs like this: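 β-lactamase reporter, VDR-UAS-bla HEK293T, agonist mode. Cells plated 5 h at 37 °C, compound titration 16 h at 37 °C, CCF4 dye 2 h RT, ratio 460/530 nm. Hill fit → EC50, efficacy vs 50 nM 1α,25-(OH)2D3.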
Assay [17] addresses Androgen receptor (Homo sapiens) (UniProt P10275). As to the kind of experiment: qHTS assay for small molecule agonists of androgen receptor signaling (AID 588515; active means well fitted curve in the direction sought with a large enough effect in the signal ratio, with a control signal flat; the % refers to the signal ratio; further: on the % scale 0 is the no-effect control and ±100 the full control effect). The note with it: AR-UAS-bla HEK293, beta-lactamase ratio, agonist 16 h; stronger effect = higher value. The method in brief: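 EC50 and efficacy came from Hill fits of titrations (up to 92 uM) normalized to 30 nM R1881 as 100% and DMSO as 0%. Compound exposure was 16 h at 37 C on AR-UAS-bla HEK293 cells, with a 405/460/530 nm CCF4 fluorescence read.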

The target is the same in assay [18]. As to the kind of experiment: qHTS assay for small molecule antagonists of androgen receptor signaling (AID 588516; active means well fitted curve in the direction sought with a large enough effect in the signal ratio, with a control signal flat, not every such curve was filed as active; the % refers to the signal ratio; further: on the % scale 0 is the no-effect control and ±100 the full control effect). The method in brief:
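HEK293 AR-UAS-bla cells, 10% dialyzed FBS medium; cpd titration + R1881 10 nM final, 16 h 37 C; CCF4 2 h RT; FRET ratio; IC50/efficacy via Hill fit.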

The target of assay [19] is Peroxisome proliferator-activated receptor gamma (Homo sapiens) (UniProt P37231). As to the kind of experiment: qHTS assay for small molecule antagonists of peroxisome proliferator-activated receptor gamma signaling (AID 588537; active means well fitted inhibition curve with a large enough effect in the signal ratio, with a control signal flat, not every such curve was filed as active; the % refers to the signal ratio;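 further: reporter cells co-stimulated with 50 nM rosiglitazone agonist during compound treatment; % of control where 0% means no effect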). In short, it runs like this: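 PPARγ-UAS-bla HEK293 cells (3000/well) in 1% charcoal/dextran-stripped FBS are treated with compound, then stimulated with 50 nM rosiglitazone for 16 h at 37 °C. Read-out is CCF4 β-lactamase fluorescence after 2 h at RT. IC50 comes from Hill fits normalised to rosiglitazone and DMSO.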
Sequence of Peroxisome proliferator-activated receptor gamma (Homo sapiens) (P37231 whole entry, looked up): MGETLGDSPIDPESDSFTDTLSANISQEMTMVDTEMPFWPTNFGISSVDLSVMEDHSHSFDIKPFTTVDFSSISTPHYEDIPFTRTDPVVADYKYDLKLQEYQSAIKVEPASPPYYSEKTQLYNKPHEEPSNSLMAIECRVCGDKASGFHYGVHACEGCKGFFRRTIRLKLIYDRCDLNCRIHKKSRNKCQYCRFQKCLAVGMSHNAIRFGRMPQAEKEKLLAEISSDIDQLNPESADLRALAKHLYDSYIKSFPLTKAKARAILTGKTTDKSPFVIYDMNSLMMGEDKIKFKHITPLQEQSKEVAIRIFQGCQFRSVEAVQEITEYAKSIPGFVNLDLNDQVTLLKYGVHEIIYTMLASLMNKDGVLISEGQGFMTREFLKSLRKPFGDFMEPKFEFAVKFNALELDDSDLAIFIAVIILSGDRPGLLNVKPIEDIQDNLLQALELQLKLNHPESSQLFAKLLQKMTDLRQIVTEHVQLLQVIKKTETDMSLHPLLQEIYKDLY

Records with an inconclusive call do not appear. Calls of active or inactive are those of the source. Unless noted, the call rests on the fitted dose curve; in most records, active means well fitted cell-killing curve with a large enough effect; inconclusive means small, poorly fitted or top-dose-only effect; inactive means flat fitted curve, though single readings scatter.

Sequence of Bile acid receptor (Homo sapiens) (Q96RI1 whole entry, looked up): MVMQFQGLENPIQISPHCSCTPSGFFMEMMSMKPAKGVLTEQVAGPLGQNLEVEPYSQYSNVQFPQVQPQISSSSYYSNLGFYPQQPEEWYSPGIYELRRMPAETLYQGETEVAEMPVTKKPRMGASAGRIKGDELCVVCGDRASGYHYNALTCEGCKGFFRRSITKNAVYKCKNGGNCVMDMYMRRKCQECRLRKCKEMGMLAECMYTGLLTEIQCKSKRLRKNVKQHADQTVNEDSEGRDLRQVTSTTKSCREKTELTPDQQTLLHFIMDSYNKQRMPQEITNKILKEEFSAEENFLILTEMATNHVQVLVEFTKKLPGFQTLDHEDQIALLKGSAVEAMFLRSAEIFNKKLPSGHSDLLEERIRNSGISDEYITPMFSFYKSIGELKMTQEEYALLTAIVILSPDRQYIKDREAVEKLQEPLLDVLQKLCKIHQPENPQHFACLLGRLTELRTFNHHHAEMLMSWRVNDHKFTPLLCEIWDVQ
Sequence of Glucocorticoid receptor (Homo sapiens) (P04150 whole entry, looked up): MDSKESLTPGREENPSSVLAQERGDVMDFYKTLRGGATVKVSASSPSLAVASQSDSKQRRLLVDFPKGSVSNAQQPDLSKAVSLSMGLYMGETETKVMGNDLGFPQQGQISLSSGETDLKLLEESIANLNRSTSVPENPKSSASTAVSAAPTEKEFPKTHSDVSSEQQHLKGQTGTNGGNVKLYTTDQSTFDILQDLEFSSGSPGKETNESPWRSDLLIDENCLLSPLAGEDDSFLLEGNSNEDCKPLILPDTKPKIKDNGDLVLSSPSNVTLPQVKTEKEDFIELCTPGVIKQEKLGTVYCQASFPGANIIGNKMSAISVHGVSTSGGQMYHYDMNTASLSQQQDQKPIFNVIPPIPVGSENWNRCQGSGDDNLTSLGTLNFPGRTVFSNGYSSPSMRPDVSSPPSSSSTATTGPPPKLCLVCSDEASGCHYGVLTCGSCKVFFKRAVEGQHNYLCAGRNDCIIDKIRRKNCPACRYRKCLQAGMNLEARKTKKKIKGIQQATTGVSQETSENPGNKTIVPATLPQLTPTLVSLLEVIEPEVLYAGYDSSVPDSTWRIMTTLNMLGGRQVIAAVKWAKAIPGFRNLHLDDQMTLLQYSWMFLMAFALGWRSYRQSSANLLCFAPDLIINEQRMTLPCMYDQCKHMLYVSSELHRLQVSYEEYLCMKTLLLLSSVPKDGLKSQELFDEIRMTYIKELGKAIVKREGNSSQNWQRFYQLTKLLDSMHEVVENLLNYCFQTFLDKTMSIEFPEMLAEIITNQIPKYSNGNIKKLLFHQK
Sequence of Peroxisome proliferator-activated receptor delta (Homo sapiens) (Q03181 whole entry, looked up): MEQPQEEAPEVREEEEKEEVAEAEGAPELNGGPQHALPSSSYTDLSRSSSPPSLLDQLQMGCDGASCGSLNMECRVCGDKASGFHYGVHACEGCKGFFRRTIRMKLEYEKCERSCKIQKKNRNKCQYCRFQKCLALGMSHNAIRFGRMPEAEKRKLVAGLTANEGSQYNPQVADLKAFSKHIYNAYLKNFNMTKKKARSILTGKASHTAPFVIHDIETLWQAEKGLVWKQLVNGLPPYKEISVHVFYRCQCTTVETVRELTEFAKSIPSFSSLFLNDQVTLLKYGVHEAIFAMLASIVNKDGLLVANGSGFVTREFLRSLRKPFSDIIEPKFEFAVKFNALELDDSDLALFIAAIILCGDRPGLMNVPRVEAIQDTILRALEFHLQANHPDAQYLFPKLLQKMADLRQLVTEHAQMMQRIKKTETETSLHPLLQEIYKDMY
Sequence of Vitamin D3 receptor (Homo sapiens) (P11473 whole entry, looked up): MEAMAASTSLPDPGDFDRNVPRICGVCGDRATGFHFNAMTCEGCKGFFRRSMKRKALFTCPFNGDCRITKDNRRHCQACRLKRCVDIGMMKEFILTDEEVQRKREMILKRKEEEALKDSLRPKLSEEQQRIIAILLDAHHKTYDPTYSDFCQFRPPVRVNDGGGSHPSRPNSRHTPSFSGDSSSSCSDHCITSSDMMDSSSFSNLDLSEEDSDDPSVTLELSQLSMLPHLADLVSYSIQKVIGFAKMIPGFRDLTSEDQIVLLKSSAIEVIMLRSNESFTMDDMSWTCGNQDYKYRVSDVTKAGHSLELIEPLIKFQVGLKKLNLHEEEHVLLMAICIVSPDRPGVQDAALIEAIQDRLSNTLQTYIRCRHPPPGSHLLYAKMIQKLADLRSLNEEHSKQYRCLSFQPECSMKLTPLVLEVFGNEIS
Sequence of Androgen receptor (Homo sapiens) (P10275 whole entry, looked up): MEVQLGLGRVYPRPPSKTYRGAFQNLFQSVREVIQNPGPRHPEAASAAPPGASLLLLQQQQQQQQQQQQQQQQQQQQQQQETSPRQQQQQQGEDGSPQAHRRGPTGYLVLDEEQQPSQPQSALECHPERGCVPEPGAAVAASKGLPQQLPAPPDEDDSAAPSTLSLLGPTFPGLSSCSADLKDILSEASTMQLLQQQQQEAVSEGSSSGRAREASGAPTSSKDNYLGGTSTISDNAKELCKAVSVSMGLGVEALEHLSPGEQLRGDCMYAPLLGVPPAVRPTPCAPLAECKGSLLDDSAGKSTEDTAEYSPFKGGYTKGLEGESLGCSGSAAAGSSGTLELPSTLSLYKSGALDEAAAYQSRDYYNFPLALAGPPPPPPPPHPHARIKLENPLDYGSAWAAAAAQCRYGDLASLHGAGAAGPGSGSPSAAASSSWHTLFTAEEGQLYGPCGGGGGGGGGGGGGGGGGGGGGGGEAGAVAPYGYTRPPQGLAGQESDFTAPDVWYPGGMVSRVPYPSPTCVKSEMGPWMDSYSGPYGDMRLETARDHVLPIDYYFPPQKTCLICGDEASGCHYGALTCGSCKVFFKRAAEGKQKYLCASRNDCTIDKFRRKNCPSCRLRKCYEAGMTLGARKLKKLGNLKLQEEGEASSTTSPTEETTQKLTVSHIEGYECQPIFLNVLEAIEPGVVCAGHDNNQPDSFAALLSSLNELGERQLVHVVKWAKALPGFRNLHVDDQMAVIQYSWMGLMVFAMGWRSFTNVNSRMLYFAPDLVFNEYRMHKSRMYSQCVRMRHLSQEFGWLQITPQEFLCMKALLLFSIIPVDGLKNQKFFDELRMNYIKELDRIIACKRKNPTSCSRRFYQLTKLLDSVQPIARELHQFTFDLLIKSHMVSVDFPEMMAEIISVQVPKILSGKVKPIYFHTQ

`CCN(CC)c1cccc(O)c1`: the Potency result in assay [1], in assay [2], in assay [4], in assay [5] and in [10] was “inactive” in each case. The outcome in assay [3], in assay [6], in [7] and in assay [11] was inactive. Also, the activation in [8] is -1.18% (inactive). Also, in assay [9], the max response is 12.9%.

`COC(=O)CCCC(=O)OC`: the Potency entry in assay [1], in assay [2], in [12], in assay [4], in assay [5] and in [10] was “inactive” throughout. Further, the molecule was classed as inactive in assay [3], in [6], in [13], in assay [14], in assay [15] and in [16]. Also, the activation in assay [8] was -5.32% (inactive). Further, the max response in assay [9] came to 14.2%.

As to `C=C(C)C(N)=O`, the Potency result in [1], in assay [2], in assay [12], in assay [4] and in [5] was “inactive” throughout. Further, the result in assay [3], in [6], in assay [7], in assay [11], in assay [15] and in [16] was inactive.

On to `CCCC(C)CO` (configuration not stated), for which the Potency result in assay [1], in assay [2], in assay [12], in assay [5] and in [10] was “inactive” throughout. Besides, the call in assay [3], in assay [6], in assay [18], in [13], in assay [14] and in [19] was inactive. Moreover, the activation in assay [17] is -5.4% (inactive); in [8] it was 0.0234% (inactive). In [9], the max response was -16%.

Regarding `Cc1ccc(C)o1`, the Potency result in [1], in assay [2], in assay [12], in assay [4], in [5] and in assay [10] was “inactive” in each case. Besides, the outcome in assay [3], in assay [6], in [13], in assay [14], in assay [11] and in assay [15] was inactive. The outcome in [16] was inactive. In addition, in [8], the activation is -6.27% (inactive). In addition, the max response in assay [9] is -8.16%.

Consider `CCCCCCO`, for which the Potency entry in assay [1], in [2], in assay [12], in assay [4] and in assay [5] was “inactive” throughout. Besides, the outcome in [3], in assay [6], in [7], in assay [14], in assay [11] and in assay [19] was inactive. For the same molecule, the molecule was classed as inactive in assay [15] and in assay [16]. Moreover, the activation in assay [8] is -1.01% (inactive).

As for `NC(=O)c1ccccc1[N+](=O)[O-]`, the Potency result in assay [1], in assay [12], in assay [4], in assay [5] and in [10] was “inactive” throughout. The molecule was called inactive in assay [3], in [6], in assay [7], in assay [11] and in [19]. The max response in assay [9] is -1.98%.

For the molecule `CC(C)Nc1ccccc1`, the Potency entry in [1], in [2], in assay [12], in assay [4], in [5] and in assay [10] was “inactive” throughout. The result in assay [3], in assay [6], in assay [7], in assay [11], in [15] and in assay [16] was inactive. Further, the activation in assay [8] was -8.21% (inactive). Moreover, the max response in assay [9] was 31.6%.

In the case of `Cc1ccc2ccccc2c1[N+](=O)[O-]`, the Potency result in assay [1], in assay [12], in assay [4] and in [5] was “inactive” in each case. Further, the result in assay [3], in [6], in [7], in assay [14], in assay [11] and in assay [19] was inactive. The result in assay [15] and in assay [16] was inactive. In addition, in [8], the activation was -8.32% (inactive).

As for `O=[N+]([O-])c1ccc(NCCO)c(OCCO)c1`, the Potency entry in assay [1], in assay [2], in assay [12], in assay [4], in [5] and in assay [10] was “inactive” in each case. The call in assay [3], in [6], in assay [13], in assay [14], in assay [11] and in assay [15] was inactive. Further, the molecule was classed as inactive in [16]. Besides, the activation in assay [8] was 5.48% (inactive). In assay [9], the max response was found to be 15.8%.
